# Assay results as given in the supplement of paper PMC6522484.
# Structures can show the parent of a compound that is named as a salt. ± gives the standard deviation of the averaged measurements.
# Experiments:
# DLD1 [1] = experiment: cell viability (CellTiter-Glo) relative to plate median (fraction of plate median); higher = more viable cells; details: 10 µM, treatment time 24 h
# How it was run: (§1)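 Colorectal cancer cell lines stably transduced with lentiviral TCF/Wnt firefly luciferase reporters (7TFP or TCF4/Wnt) were seeded in 384-well plates. 24 h later they received kinase inhibitor library compounds at a final 10 µM for 24 h. Parallel plates were read for firefly luciferase or CellTiterGlo luminescence on a Tecan F500 reader. Each well's signal was normalised to the plate median (webcellHTS2, additive, no log transformation), and the mean of two independent replicates is reported.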
# HCT116 [2] = experiment: as above; details: 10 µM; treatment time 24 h; reporter: TCF4/Wnt
# How it was run: as §1
# SW480 [3] = experiment: as above; details: 10 µM; treatment time 24 h; reporter: 7TFP
# How it was run: as §1
# DLD1 [4] = experiment: TCF/Wnt firefly luciferase reporter signal relative to plate median (fraction of plate median); higher = higher Wnt reporter signal; details: 10 µM, treatment time 24 h
# How it was run: as §1
# HCT116 [5] = experiment: as above; details: 10 µM; treatment time 24 h; reporter: TCF4/Wnt
# How it was run: as §1
# SW480 [6] = experiment: as above; details: 10 µM; treatment time 24 h; reporter: 7TFP
# How it was run: as §1
Structure (SMILES),cell viability (DLD1 [1]; reporter: 7TFP),cell viability (DLD1 [1]; reporter: TCF4/Wnt),cell viability (HCT116 [2]),cell viability (SW480 [3]),TCF/Wnt firefly luciferase reporter signal (DLD1 [4]; reporter: 7TFP),TCF/Wnt firefly luciferase reporter signal (DLD1 [4]; reporter: TCF4/Wnt),TCF/Wnt firefly luciferase reporter signal (HCT116 [5]),TCF/Wnt firefly luciferase reporter signal (SW480 [6])
CN(C)c1ccc(-c2nc3ncc(Cl)c(N4CCN(CC(=O)Nc5nccs5)CC4)c3[nH]2)cc1,1.1 ± 0.05,1.04 ± 0.021,1.14 ± 0.028,0.96 ± 0.057,1.1 ± 0.3,1.1 ± 0.31,1.26 ± 0.17,1.16 ± 0.064
CCn1nnc2c(N3CCOCC3)nc(-c3ccc(NC(=O)Nc4ccc(C(=O)N5CCN(C)CC5)cc4)cc3)nc21,1.21 ± 0.16,1.09 ± 0.092,0.683 ± 0.11,1.14 ± 0.028,0.633 ± 0.025,1.19 ± 0.042,0.59 ± 0.19,0.821 ± 0.054
Cc1cnc(NC(=O)Nc2cc(Br)c(C)cc2OC[C@@H]2CNCCO2)cn1,0.833 ± 0.16,0.983 ± 0.096,0.805 ± 0.16,1.02 ± 0.089,1.06 ± 0.057,1.12 ± 0.028,0.894 ± 0.35,0.938 ± 0.012
Clc1ccc(Nc2nnc(Cc3ccncc3)c3ccccc23)cc1 [Vatalanib dihydrochloride (PTK787)],0.9675 ± 0.0021,0.978 ± 0.011,1.08 ± 0.13,0.925 ± 0.011,0.852 ± 0.038,0.965 ± 0.13,0.899 ± 0.11,0.957 ± 0.089
"Cc1cc(Nc2cc(N3CCN(C)CC3)nc(Sc3ccc(NC(=O)C4CC4)cc3)n2)n[nH]1 [VX-680 (MK-0457, Tozasertib)]",1.12 ± 0.18,0.975 ± 0.078,1.02 ± 0.028,1.16 ± 0.021,0.773 ± 0.0014,0.776 ± 0.057,1.56 ± 0.13,1.11 ± 0.23
Cc1ccc([N+](=O)[O-])cc1S(=O)(=O)N(C)/N=C/c1cnc2ccc(Br)cn12,0.887 ± 0.097,1.07 ± 0.078,0.763 ± 0.23,1.13 ± 0.11,0.358 ± 0.074,0.239 ± 0.0014,0.155 ± 0.059,0.53 ± 0.24
O=C(NCCCNc1nc(Nc2cccc(NC(=O)N3CCCC3)c2)ncc1I)c1cccs1,0.966 ± 0.19,0.97 ± 0.21,0.817 ± 0.6,1.06 ± 0.14,0.81 ± 0.0057,0.882 ± 0.32,1.06 ± 1.1,1.06 ± 0.021
C=CC(=O)Nc1cccc(Oc2nc(Nc3ccc(N4CCN(C)CC4)cc3)ncc2Cl)c1,0.968 ± 0.045,1.045 ± 0.0071,0.894 ± 0.16,1.07 ± 0.085,0.79 ± 0.067,0.969 ± 0.12,1.18 ± 0.42,0.834 ± 0.39
O=C(Nc1cccc(Nc2ncc(Br)c(NCCc3cnc[nH]3)n2)c1)N1CCCC1,1.07 ± 0.05,1.02 ± 0.071,0.932 ± 0.016,1.16 ± 0.05,1.74 ± 0.31,1.39 ± 0.38,1.97 ± 0.11,1.33 ± 0.13
NCC(=O)Nc1ccc(-n2nc(C(F)(F)F)cc2-c2ccc3c(ccc4ccccc43)c2)cc1,0.883 ± 0.098,0.998 ± 0.14,0.833 ± 0.13,0.678 ± 0.46,1.09 ± 0.085,1.31 ± 0.34,0.606 ± 0.18,1.3 ± 0.057
COc1cc2ncnc(Nc3ccc(F)c(Cl)c3)c2cc1NC(=O)/C=C/CN1CCCCC1,0.875 ± 0.16,1 ± 0.12,0.993 ± 0.024,1.16 ± 0.16,0.615 ± 0.035,0.531 ± 0.092,0.548 ± 0.0014,0.935 ± 0.071
S=C(NCc1ccc2c(c1)OCO2)N1CCN(c2ncnc3c2oc2ccccc23)CC1 [Amuvatinib (MP-470)],0.997 ± 0.047,1.03 ± 0.091,1.15 ± 0.17,0.869 ± 0.013,1.07 ± 0.092,1.23 ± 0.057,1.13 ± 0.29,0.953 ± 0.12
CN1CCN(c2nc(C3=C(c4c[nH]c5ccccc45)C(=O)NC3=O)c3ccccc3n2)CC1 [Sotrastaurin (AEB071)],1.08 ± 0.092,1.045 ± 0.0071,1.03 ± 0.13,0.914 ± 0.1,1.54 ± 0.05,1.52 ± 0.28,1.33 ± 0.83,0.983 ± 0.63
COc1cc2c(Oc3ccc(NC(=O)C4(C(=O)Nc5ccc(F)cc5)CC4)cc3F)ccnc2cc1OCCCN1CCOCC1,0.845 ± 0.044,0.875 ± 0.042,0.845 ± 0.12,1.03 ± 0.13,0.794 ± 0.15,0.568 ± 0.054,1.2 ± 0.28,0.838 ± 0.4
Clc1ccc(C2(c3ccc(-c4cn[nH]c4)cc3)CCNCC2)cc1,1.01 ± 0.025,1.08 ± 0.028,1.03 ± 0.13,1.15 ± 0.057,1.13 ± 0.13,0.883 ± 0.11,0.871 ± 0.024,1.33 ± 0.021
CCCCCCCCCCCCc1ccc(S(=O)(=O)Nc2nncs2)cc1,1.03 ± 0.05,0.966 ± 0.037,1.16 ± 0.035,0.91 ± 0.016,0.981 ± 0.041,1.14 ± 0.18,1.21 ± 0.16,0.959 ± 0.12
Cc1ccc(NC(=O)c2ccc(CN3CCN(C)CC3)cc2)cc1Nc1nccc(-c2cccnc2)n1 [Imatinib (Gleevec)],1.05 ± 0.099,1.035 ± 0.0071,0.993 ± 0.024,0.986 ± 0.011,1.65 ± 0.057,1.55 ± 0.11,1.42 ± 0.23,1.39 ± 0.22
O=C(Nc1ccc(OC(F)(F)F)cc1)c1sccc1NCc1ccnc2ccccc12,1.01 ± 0.023,0.924 ± 0.025,1.21 ± 0.035,0.971 ± 0.13,1.08 ± 0.15,0.97 ± 0.085,0.842 ± 0.62,0.864 ± 0.48
"CC[C@H](CO)Nc1nc(NCc2ccccc2)c2ncn(C(C)C)c2n1 [Roscovitine (Seliciclib, CYC202)]",0.852 ± 0.065,0.922 ± 0.0099,0.923 ± 0.12,0.833 ± 0.039,1.14 ± 0.35,1.46 ± 0.23,1.34 ± 0.43,1.02 ± 0.028
COC(=O)Nc1ccc(-c2nc(N3CCOCC3)c3cnn(C4CCN(Cc5cccnc5)CC4)c3n2)cc1,0.796 ± 0.069,0.872 ± 0.036,0.759 ± 0.059,1.055 ± 0.0071,0.372 ± 0.064,0.632 ± 0.04,0.595 ± 0.068,0.765 ± 0.066
CN(C)CCOc1ccc(-c2nc(-c3ccncc3)c(-c3ccc4c(c3)CC/C4=N\O)[nH]2)cc1,1.04 ± 0.071,1.14 ± 0.064,1.2 ± 0.11,1.11 ± 0.071,1.3 ± 0.092,1.28 ± 0.042,1.19 ± 0.24,1.27 ± 0.33
